# Data: PubChem BioAssay AID1845225 (National Center for Advancing Translational Sciences (NCATS), 2023)
# Inconclusive results are not listed. The source made the active and inactive calls. The call rests on the fitted dose curve; in most records, active means well fitted curve in the direction sought with a large enough effect; inconclusive means small, poorly fitted or top-dose-only effect, or effect the other way, or another doubt; inactive means no such curve, though single readings can be large or run the other way.
# Experiment: Confirmatory redox qHTS assay for identification of artifact compounds.
# Conditions: Amplex Red/HRP redox cycling with DTT, fluorescence; series mostly up to 39 µM
# Summary of the method: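 Amplex Red (25 uM final) and HRP (250 mU/mL final) in HBSS, compound 15 min, then 250 uM DTT final 30 min, room temperature, dark; fluorescence 525/598 nm, normalized to DMSO and 10 uM DA3003, Hill fitted.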
row,Compound,outcome
1,CC1CCCCN1CCCNC(=O)Cn1ncc2c3ccccc3n(Cc3ccccc3)c2c1=O (stereo not given),inactive
2,CC(=NCc1ccccc1)c1ccccc1O,inactive
3,CC(NC(=O)CSc1nc(-c2ccccc2F)nc2cc(=O)[nH]n12)c1nc2ccccc2n1C (stereo not given),inactive
4,O=C1c2ccccc2C(=O)N1c1ccc2ncccc2c1,inactive
5,CC1=C(/C=C/C(C)=C/C=C/C(C)=C\C(=O)O)C(C)(C)CCC1,inactive
6,COc1ccc(NC(=O)N2CCc3c(sc4c3CCCC4)C2c2ccccc2OC)cc1 (stereo not given),inactive
7,Cc1ccc(-c2nc3scc(CCNS(=O)(=O)c4ccc(F)c(C)c4)n3n2)cc1,inactive
8,COc1ccccc1CNC(=O)CCC(=O)N1Cc2ccccc2Oc2ncccc21,inactive
9,Cc1cccc(C(=O)NCCc2nc3ccccc3n2CCC(C)C)c1,inactive
10,COc1ccc(Cn2c(SCc3ccc(C(=O)NC4CCCCC4)cc3)nc3ccncc32)cc1,inactive
11,Cc1nc(S(=O)(=O)N2CCN(c3ccccc3F)CC2)cn1C,inactive
12,Cc1ccc(NC(=O)c2ccc3c(c2)NC(=O)c2ccccc2S3)cc1,inactive
13,O=S(=O)(c1cc(Br)c(Br)s1)N1CCN(c2ccccc2)CC1,inactive
14,CC[C@H](C)CCCCC(=O)N[C@@H](CCN)C(=O)N[C@H](C(=O)N[C@@H](CCN)C(=O)N[C@H]1CCNC(=O)[C@@H]([C@H](C)O)NC(=O)[C@H](CCN)NC(=O)[C@H](CCN)NC(=O)[C@H](CC(C)C)NC(=O)[C@@H](CC(C)C)NC(=O)[C@H](CCN)NC1=O)[C@@H](C)O,inactive
15,O=C(Nc1ccc(Cl)cc1)N1CCC(c2ccccc2)C1 (stereo not given),inactive
16,Cn1cc(CN(C(=O)Nc2ccc(Cl)c(Cl)c2)C2CCCCC2)c2ccccc21,inactive
17,COc1cc(O)c(C(CC(=O)N2CCCCC2)c2ccc(C)cc2)c(OC)c1 (stereo not given),inactive
18,CCOc1ccc(C(=O)c2cn(CC(=O)Nc3cc(OC)ccc3OC)c3cc(OC)c(OC)cc3c2=O)cc1,inactive
19,COc1ccc(NC(=O)CSc2nc(-c3ccccc3)nc3c2Cc2c(CO)cnc(C)c2O3)cc1Cl,inactive
20,O=C(Nc1onc2c1CCCC2)c1ccc(Cl)cc1,inactive

row,Compound,outcome
1,Cc1oc(-c2ccccc2)nc1CNC(=O)Nc1ccccc1,inactive
2,Cc1cc(C)cc(-n2ccn(Cc3ccc(F)cc3)c(=O)c2=O)c1,inactive
3,Cc1ccc(C)c(NC(=O)CC2NCCNC2=O)c1 (stereo not given),inactive
4,O=C(Cn1nc(-c2ccc(Cl)cc2)ccc1=O)NCCc1ccccc1,inactive
5,O=C(CN1C(=O)CCn2nc(-c3ccccc3)cc21)NCc1ccc(Cl)cc1,inactive
6,COc1ccc(OC)c(NC(=O)Cn2c(=O)n(CC3CCCO3)c(=O)c3cc(OC)c(OC)cc32)c1 (stereo not given),inactive
7,O=C1c2oc3ccc(F)cc3c(=O)c2C(c2cccc([N+](=O)[O-])c2)N1CCCN1CCOCC1 (stereo not given),inactive
8,CCCCCCOc1ccc(CC(=O)O)cc1,inactive
9,Cc1ccc(OCCn2c(CCNC(=O)OC(C)(C)C)nc3ccccc32)cc1,inactive
10,CCOc1ccc(C[C@H]2NC(=O)CCSSC[C@@H](C(=O)N3CCC[C@H]3C(=O)N[C@@H](CCCN)C(=O)NCC(N)=O)NC(=O)[C@H](CC(N)=O)NC(=O)[C@H]([C@@H](C)O)NC(=O)[C@H]([C@@H](C)CC)NC2=O)cc1,inactive
11,COc1cc(OC)c(NC(=O)C(c2ccccc2)N2Cc3ccccc3C2=O)cc1Cl (stereo not given),inactive
12,CCOc1ccc(CCNC(=O)c2cnc3c(-c4ccccc4)c(C)nn3c2C)cc1OCC,inactive
13,COc1ccc(C(=O)O)cc1Nc1nc2ccc(C)cc2n2cnnc12,inactive
14,CC(=O)N1CCC(C(=O)Nc2nnc(C(C)C)s2)CC1,inactive
15,CC(C)Oc1ccc(CNC(=O)Cc2ccc(NC(=O)N3CCSc4ncccc43)cc2)cc1,inactive
16,OC[C@H]1O[C@@H]2O[C@H]3[C@H](O)[C@@H](O)[C@@H](O[C@H]4[C@H](O)[C@@H](O)[C@@H](O[C@H]5[C@H](O)[C@@H](O)[C@@H](O[C@H]6[C@H](O)[C@@H](O)[C@@H](O[C@H]7[C@H](O)[C@@H](O)[C@@H](O[C@H]1[C@H](O)[C@H]2O)O[C@@H]7CO)O[C@@H]6CO)O[C@@H]5CO)O[C@@H]4CO)O[C@@H]3CO,inactive
17,Cc1cccc(NC(=O)CN2C(=O)C(c3ccc(F)cc3)=NC23CCCCCC3)c1,inactive
18,Cc1ccc(NS(=O)(=O)c2ccc3c(c2)CCN(C(=O)C(F)(F)F)C3)cc1C,inactive
19,Cc1ccccc1NC(=O)Cn1c(=O)n(CCc2ccccc2)c(=O)c2sc3ccccc3c21,inactive
20,Cc1ccc(C)c(NC(=O)CN2CCCN(Cc3cccc(Cl)c3)S2(=O)=O)c1,inactive
